Data: PubChem BioAssay (NCI)
About 79,000 compounds went through this panel and 15% of them were active in at least one assay; those are over-represented in the sample as a whole. A number with no mark means an inactive call. The source made the active and inactive calls. Rule as the data show it: active = growth inhibition above about 70%; inactive = the rest.

How the values were obtained:
[1] = NCI Yeast Anticancer Drug Screen. Data for the rad50 strain (AID 155);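 also: 0% = growth of vehicle-only cultures of the same strain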; settings: S. cerevisiae rad50 strain growth inhibition, hits give high values
How it was run: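 Cells are treated with compound, grown, and their growth is then scored against vehicle-only cultures of the same repair-deficient yeast strain.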

[2] = NCI Yeast Anticancer Drug Screen. Data for the mec2-1 strain (AID 157); settings: S. cerevisiae mec2-1 strain, hits give high values
How it was run: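 Strain: mec2-1 (DNA repair/cell cycle alteration). Compound exposure, then growth measured; inhibition expressed relative to vehicle.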

[3] = NCI Yeast Anticancer Drug Screen. Data for the sgs1 mgt1 strain (AID 161);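 also: 0% = growth of cultures given vehicle only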; settings: S. cerevisiae sgs1 mgt1 strain, hits give high values
How it was run: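 Inhibition of yeast growth, normalised to vehicle-treated controls, is reported for a strain bearing genetic alterations in DNA damage repair.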

[4] = NCI Yeast Anticancer Drug Screen. Data for the cln2 rad14 strain (AID 165);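 also: 0% = growth equal to vehicle treated cultures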; settings: S. cerevisiae cln2 rad14 strain, hits give high values
How it was run: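 Compounds are applied to the cln2 rad14 yeast strain, and growth is then compared with that of vehicle-treated cultures to give inhibition.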

[5] = NCI Yeast Anticancer Drug Screen. Data for the bub3 strain (AID 167); settings: S. cerevisiae bub3 mutant strain, hits give high values
How it was run: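 Part of a panel of yeast mutants defective in DNA damage repair or cell cycle regulation. Each strain is grown with compound, and inhibition is calculated relative to solvent-treated cultures.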

[6] = NCI Yeast Anticancer Drug Screen. Data for the mlh1 rad18 strain (AID 175); settings: S. cerevisiae mlh1 rad18 strain growth inhibition, hits give high values
How it was run: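 Read-out is yeast growth inhibition, calculated against vehicle-only controls. The compound was applied to a strain engineered with DNA damage repair alterations.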

[7] = at 5.0 µM (retest, dose inferred, filed as 0.5)
[8] = at 50.0 µM (retest, dose inferred, filed as 5.0)

Structure (SMILES)	growth inhibition [1, 7]	growth inhibition [1, 8]	growth inhibition ([1]; at 50.0 µM)	growth inhibition [2, 7]	growth inhibition [2, 8]	growth inhibition ([2]; at 50.0 µM)	growth inhibition [3, 7]	growth inhibition [3, 8]	growth inhibition ([3]; at 50.0 µM)	growth inhibition [4, 7]	growth inhibition [4, 8]	growth inhibition ([4]; at 50.0 µM)	growth inhibition [5, 7]	growth inhibition [5, 8]	growth inhibition ([5]; at 50.0 µM)	growth inhibition [6, 7]	growth inhibition [6, 8]	growth inhibition ([6]; at 50.0 µM)
S=C(NCCc1ccccc1)N/N=C/c1ccc(Cl)cc1	52%	57%	85.7% (active)	36%	54%	74.3% (active)	54%	61%	83.5% (active)	34%	45%	83% (active)	52%	65%	85.6% (active)	61%	67%	80.9% (active)
CCOC(=O)c1cc(NC(=O)c2cc(NC(=O)c3cc(NC(=O)c4c(-c5ccccc5)noc4C)cn3C)cn2C)cn1C	3%	56%	50.3%	-3%	54%	56.8%	2%	86% (active)	59.1%	-5%	29%	14.8%	-4%	46%	36.1%	0%	67%	51.3%
CC(NNC(=S)N1CCCCCC1)c1cccnn1 (stereo not given)	99% (active)	99% (active)	89% (active)	98% (active)	99% (active)	93% (active)	97% (active)	99% (active)	89.2% (active)	98% (active)	99% (active)	90.5% (active)	98% (active)	99% (active)	91.6% (active)	99% (active)	99% (active)	85% (active)
C[CH2][Sn]([CH2]C)([O]C(=O)c1ccccc1OC)[O][Sn]([CH2]C)([CH2]C)[O]C(=O)c1ccccc1OC	36%	78% (active)	51.6%	35%	87% (active)	41%	33%	83% (active)	42.2%	20%	62%	20.8%	35%	94% (active)	32.1%	38%	84% (active)	72.8% (active)
C=C1CC[C@H]2C(C)=CC[C@@H]3[C@H](OC(=O)[C@H]3CN3CCN(c4ccc(C)c([N+](=O)[O-])c4)CC3)[C@@H]12	29%	65%	69%	30%	40%	66.2%	52%	76% (active)	79.6% (active)	48%	60%	63%	52%	71% (active)	69.8%	42%	72% (active)	47.8%
O=C(CCl)Nc1cc(Cl)ccc1Cl	2%	23%	37.5%	-20%	26%	30.8%	6%	30%	43.4%	5%	20%	18.1%	10%	83% (active)	84.6% (active)	2%	18%	4.8%
Clc1ccc(CNc2ccc(Br)cc2)cc1	0%	82% (active)	94.5% (active)	3%	93% (active)	85.5% (active)	4%	94% (active)	95.8% (active)	-9%	80% (active)	82.2% (active)	3%	86% (active)	85.2% (active)	-1%	91% (active)	87.7% (active)
COC1CC(OC(=O)c2ccccc2)C2OC(c3ccccc3)OCC2O1 (stereo not given)	3%	26%	42.5%	2%	18%	8.35%	1%	44%	63.3%	7%	39%	-3.35%	24%	80% (active)	15.2%	6%	36%	6.15%
Cc1csc2[n+]1C(=O)/C(=C\c1ccc([N+](=O)[O-])cc1)S2	30%	74% (active)	69.6%	21%	71% (active)	56.2%	32%	80% (active)	50.3%	7%	67%	57.5%	26%	76% (active)	46.9%	24%	82% (active)	78.3% (active)
CN1CCC(/C=C/c2cccc3ccccc23)CN1 (stereo not given) (tested in a mixture with another compound)	1%	93% (active)	71.5% (active)	18%	71% (active)	71.3% (active)	-1%	91% (active)	79.3% (active)	3%	27%	23.2%	-4%	52%	35.9%	-1%	95% (active)	81.3% (active)
